Screening results as filed in PubChem.
IP6K1 inh – inhibitors of human IP6K1; Q92551; IP6K1 kinase, ADP-Glo luminescence, 2 h; active compounds read low; activity change, % (series mostly up to about 58 µM); hit rate 0.81% among 140,000; in the data active = activity change below about -25%; note: % is set by controls: 0 for no effect and ±100 for the full control effect
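ADP-Glo luminescence measures ADP made by human IP6K1 during a 2 h RT reaction with ATP/IP6 (mix at 1.3 mM/130 uM); top library doses 57.5 and 19.1 uM final.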
SNCA viab count – counter-screen for SNCA expression inhibitors: cell viability. AID 1671193. Potency, µM (titrated, usually from 57.1 µM), for the others: at the top dose activity change, negative = cytotoxicity, most hits filed as cytotoxic. hit rate 0.12% among 150,000. HEK-293-SNCA-luc viability, GF-AFC fluorescence, 24 h;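 note: potency is the fitted concentration of half-maximal effect; 0% = DMSO-treated cells and -100% = medium-only wells without cells; nearly all actives have a fitted effect of over 30% in size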
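HEK-293-SNCA-luc cells (1500/well) plated 24 h, then exposed 24 h to a dilution series; GF-AFC added 30 min at 37C, fluorescence 405/540 nm; normalised to medium-only and DMSO wells, Hill fit.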
KDM5B inh – KDM5B demethylase inhibition. Q9UGL1. hit rate 2.6% among 220,000. Potency, µM (highest dose often 57.7 µM), actives largely listed as inhibitors. KDM5B demethylase, FDH-coupled NADH fluorescence (FDH is formaldehyde dehydrogenase); note: potency is the fitted concentration of half-maximal effect; 0% is about no effect; nearly all actives have a fitted effect of over 70% in size
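KDM5BΔAP (200 nM final) in 50 mM HEPES pH 7.5, 0.01% Tween-20 was preincubated 10 min at RT with compound over a concentration range. Substrate mix (H3K4me3 12.5 µM, α-KG 25 µM, Fe²⁺, ascorbate, NAD⁺, FDH) was added, and NADH fluorescence change over 30 min gave dose-response curves.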
SNCA expr inh – SNCA gene expression inhibition; HEK-293 SNCA-luciferase knock-in, luminescence, 24 h; Potency, µM (top dose mostly 57.2 µM), for inactives: at the highest dose activity change, negative = inhibition, hits mostly inhibitors; hit rate 0.17% among 140,000; AID 1671194;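 note: potency is the fitted concentration of half-maximal effect; plate controls were DMSO cells for no effect and cell-free wells for full effect; nearly all actives have a fitted effect of over 45% in size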
Active calls of the source: *; i = inactive; ? = inconclusive; . = no result given; [ ] = another dose, or the depositor's remark. A selection: hits, their analogues and other compounds. The true share with any hit is near 3%. Unless noted, calls come from the whole dose curve; as a rule, active = well fitted curve in the direction sought with a large enough effect; inconclusive = small, poorly fitted or top-dose-only effect, or another doubt; inactive = no such curve, though single readings can be large; an effect the other way counts as inactive or inconclusive.

SMILES | IP6K1 inh | SNCA viab count | KDM5B inh | SNCA expr inh
OCCc1cnc2c(-c3nc(-c4cccnn4)no3)cnn2c1 | 27.0 | -29.4% | 25.1µM* | 11.5%
CN(CCNC(=O)c1cccnc1N1CC2CC(C1)[C@H]1CCCC(=O)N1C2)C1CCCCC1 (stereo not given in full) | 5.5 | -5.0% | 31.6µM* | -7.1%
CCC[C@@H](C=O)NC(=O)[C@H](CC(C)C)NC(=O)[C@H](CC(C)C)NC(=O)OCc1ccccc1 | . | ? | . | 1.92µM*
Fc1ccc(-c2nc(-c3cccs3)c(-c3cccs3)[nH]2)cc1 | -6.3 | -11.0% | ? | -5.0%
COc1ccc(-c2nc3cnccn3c2NCCC(=O)O)cc1 | 5.6 | ? | 28.2µM* | 1.2%
COc1cccc(C(=O)NC2CCN(c3nccc(Nc4ccccc4Cl)n3)CC2)c1 | -0.8 | ? | . | ?
C=CCNC(=O)c1ccc(N2CC3CC(C2)[C@H]2CCCC(=O)N2C3)nc1 (stereo not given in full) | 12.2 | ? | 25.1µM* | 0.0%
O=C(c1cc(-c2ccccc2F)cc2c1OCCN2Cc1cccnc1)N1CC(O)C1 | -14.7 | -2.1%[87.6 µM] | 39.8µM* | -8.5%[87.6 µM]
Cc1cn2nc(C(=O)Nc3ccc4c(c3)OCO4)cc2c(N2CCCC2)n1 | 5.9 | 3.6% | ? | 44.2%
COc1cccc(-c2cn3c(n2)N(C(=O)Cc2ccsc2)CCC3)c1 | 3.6 | 0.6% | i | 37.4%
Cc1ccc(NC(=O)c2cc3c(N4CCCC4)nc(C)cn3n2)cc1 | 0.0 | 13.1% | ? | 2.1%
CCc1noc(-c2ccn3c(CNC(=O)Cc4ccc(C)cc4)nnc3c2)n1 | -0.1 | 1.8% | 28.2µM* | -4.4%
O=C(c1nn(CC2CC2)c2c1CNCC2)N1CCC(Cc2ccccc2)CC1 | -0.6 | 4.2% | . | 10.8%
COc1ccc2c(c1)O[C@H]1[C@H](CO)CN([S+](=O)([O-])c3cccs3)[C@@H]21 | 5.8 | . | . | .
COCCOCC1(CNC(=O)c2nc3ccccc3[nH]2)C[C@@H](O)[C@@H](O)C1 (stereo not given in full) | 2.4 | 6.1%[87.6 µM] | 31.6µM* | 10.7%[87.6 µM]
Cc1cccc(CNC(=O)c2c(C)noc2-c2ccc3c(c2)OCO3)c1 | -1.2 | 5.7% | 31.6µM* | -1.9%
Cc1ccc(CNC(=O)CCc2ccnc(N3CCCC3)c2)cc1 | -4.9 | 6.9% | 31.6µM* | -27.8%
O=C(Cn1cccc1-c1nc(-c2ccccc2)no1)N1CCc2ccccc21 | -8.1 | -26.2% | i | -22.7%
COc1ccc2c(C)c(CC(=O)NCc3ccc(F)cc3)c(=O)oc2c1 | . | . | i | .
Cc1oc(-c2cccs2)nc1CN1CCCC(c2ccn[nH]2)C1 (stereo not given) | 2.5 | -8.3% | 28.2µM* | 6.1%
COc1ccccc1CC(=O)NCc1nnc2ccc(-c3ccc(C)c(C)c3)nn12 | 0.6 | -16.8% | 31.6µM* | -20.2%
O=C(NCc1ccc(F)cc1)c1ccc2nnc(-c3ccoc3)n2c1 | 1.3 | 9.8%[87.6 µM] | . | -1.2%[87.6 µM]
O=C(CN1CCCc2cc(F)c(F)cc21)Nc1cccc2nsnc12 | . | . | i | .
Fc1cccc(-n2nc(C3CCOCC3)nc2CNC2CC2)c1 | 4.6 | -19.4% | i | -2.0%
COc1cc2c(cc1-c1cccnc1)OCC(C)(C)CC2CO (stereo not given) | -8.4 | . | . | .
SMILES | IP6K1 inh | SNCA viab count | KDM5B inh | SNCA expr inh
Cc1ccc(CNC(=O)c2nc(SCc3ccc(C)cc3)ncc2Cl)cc1 | -6.5 | 8.8% | i | ?
O=C(c1cccc2[nH]ccc12)N1CCC(c2noc(C3CC3)n2)C1 (stereo not given) | 4.8 | -1.5% | 22.4µM* | 5.0%
COc1ccc(-c2ccc3c(c2)C(=O)N2CC[C@H](NC(=O)CCC(=O)O)[C@H]2C(=O)N3)cc1 | -7.3 | -1.7% | 20µM* | 8.2%
Cc1cccc(-n2c(=O)c3ccccc3n(Cc3ccccc3C#N)c2=O)c1 | -4.0 | ? | i | 5.3%
Cc1ccc(C(=O)N2CCCn3cc(-c4ccccc4)nc32)cn1 | -4.6 | -22.3% | ? | 91.9%
O=C1NC2(CCCN([S+](=O)([O-])c3cccc(C(F)(F)F)c3)C2)COc2ccccc21 (stereo not given) | 10.8 | -0.6% | 35.5µM* | 8.6%
Cc1ccc(CNC(=O)c2ccc3c(c2)n(Cc2ccccc2)c(=O)c2ccnn23)o1 | 11.1 | 4.7% | 31.6µM* | 21.2%
C#CCN(Cc1ccc(F)cc1)C(=O)C1CCCN(c2ncccn2)C1 (stereo not given) | . | . | i | .
CCn1nccc1C(=O)N1CCC(Cc2ccc(C(=O)NCCOC)cc2)CC1 | -5.0 | -0.4% | i | 10.0%
Cn1cc(-c2cnc(Nc3ccncc3)c3c2CCO3)cn1 | -7.5 | 2.3%[87.6 µM] | 35.5µM* | 8.5%[87.6 µM]
CCOc1nccnc1NC1CCN(S(=O)(=O)C2CC2)CC1 | -1.0 | 9.6% | 31.6µM* | 1.1%
Fc1ccc(Cc2nc3nccc(-c4cccs4)n3n2)cc1 | -9.5 | -2.1% | 28.2µM* | 128.5%
Cc1ccccc1N(C)C1CN(Cc2ccccc2)C1 | 1.8 | 6.2%[87.6 µM] | i | 5.4%[87.6 µM]
CC(C)(C)c1ccc(C(=O)Nc2nc3c(s2)C[C@@H]2[C@](C)(CO)[C@H](O)CC[C@@]2(C)[C@@H]3CC(=O)N2CCOCC2)cc1 | -8.1 | -4.9% | 28.2µM* | 0.5%
O=C(Cc1cccc(Cl)c1)N[C@@H]1CN(c2ncccn2)C[C@H]1CO | 9.4 | -5.7% | ? | 40.2%
Cc1c(Cl)cccc1NCC(=O)N1CCNC1=O | . | . | i | .
Cc1cc(C)c2c(CC(=O)Nc3ccc(S(=O)(=O)N4CCCCC4)cc3)coc2c1 | -5.7 | -10.6% | i | 22.4µM*
COc1cc(Cl)ccc1C(=O)N[C@@H]1CN(c2ccncn2)C[C@H]1CN(C)C | -7.5 | -12.2% | i | -0.2%
COCCN1C(=O)c2cccn2CC1CNC(=O)c1[nH]nc2c1COc1ccccc1-2 (stereo not given) | 2.7 | -3.3% | 28.2µM* | -18.7%
O=C(NCc1ccnc2[nH]ccc12)c1cccc2[nH]ccc12 | 15.6 | 8.0%[87.6 µM] | ? | 102.5%[87.6 µM]
COc1cccc(CC(=O)N2CCC(N3C(=O)c4c(c(C)nn4-c4ccccc4)C3C)CC2)c1 (stereo not given) | -2.4 | . | . | .
COCCC(=O)NC(C)C(=O)N1CCN(c2ccccn2)CC1 (stereo not given) | 7.6 | -3.9% | 25.1µM* | 24.1%
c1csc(CN2Cc3[nH]cnc3C[C@H]2c2nc(-c3ccc4ccccc4c3)no2)c1 | 32.9 | 2.8%[87.6 µM] | 28.2µM* | ?
COc1ccc(NS(=O)(=O)c2ccc3c(c2)[C@H]2C=CC[C@H]2[C@@H](c2ccc(C(=O)O)cc2)N3)cc1 | -57.9* | -15.5% | ? | 17.9%
Cc1ccc(Cl)cc1-n1nc(-c2c(C)nc3scc(CC(=O)NCCC(C)C)n3c2=O)cc1C | 6.3 | ? | 22.4µM* | -10.4%
COc1ccc(-c2csc(NC(=O)CN3CCN(c4cccc(C(F)(F)F)c4)CC3)n2)cc1 | . | . | i | .
